{"source": "PubChem BioAssay AID2530", "about": "(National Center for Advancing Translational Sciences (NCATS), 2010)", "note": "Results filed as inconclusive are left out. Active and inactive are the calls of the source. Calls follow the shape of the dose curve; as a rule, active = well fitted inhibition curve with a large enough effect; inconclusive = small, poorly fitted or top-dose-only effect; inactive = flat fitted curve, though single readings scatter. Potency is read from the fitted curve at half-maximal effect.", "data": [{"molecular_target": "Luciferin 4-monooxygenase (Photuris pensylvanica) (UniProt Q27757)", "experiment": "Secondary Assay for Luciferase (Kinase-Glo TM) Inhibition Counterscreen;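 as to activity, negative = inhibition: 0% = DMSO only and -100% = 40 µM SIB 1757 full inhibition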", "conditions": "Kinase-Glo luciferase enzyme, luminescence; series mostly up to 58.1 µM; activity, negative = inhibition: at the top concentration", "summary_of_the_method": "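Kinase-Glo firefly-type luciferase with 10 uM ATP in 50 mM imidazole pH 7.2, 50 mM KCl, 7 mM MgCl2, 0.01% Tween 20, 0.05% BSA. Luminescence read after 8 min at ambient temperature, normalized to DMSO and 40 uM SIB 1757, then Hill-fitted.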", "values": [{"smiles": "Cc1ccc(NS(=O)(=O)c2ccc3c(c2)n(C)c(=O)n3C)cc1C", "activity, negative = inhibition": "-0.468% (inactive)"}, {"smiles": "COc1cc(N2C(=O)c3ccccc3C2=O)c2ncccc2c1", "activity, negative = inhibition": "-2.36% (inactive)"}, {"smiles": "Cc1ccc(NS(=O)(=O)c2ccc3c(c2)oc(=O)n3C)cc1C", "activity, negative = inhibition": "-1.45% (inactive)"}, {"smiles": "CC(=O)N1CCc2cc(S(=O)(=O)Nc3ccc(C)c(C)c3)ccc21", "activity, negative = inhibition": "-18.9% (inactive)"}, {"smiles": "O=c1[nH]c2ccccc2n2c(-c3ccccc3)nnc12", "activity, negative = inhibition": "-2.79% (inactive)"}, {"smiles": "COc1ccc(-c2nc(-c3ccccn3)no2)cc1", "Potency": "2.91 µM (active)"}, {"smiles": "CN(C)c1ccc(N=Nc2nc3ccccc3n2C)cc1", "Potency": "9.19 µM (active)"}, {"smiles": "COc1cc(F)c(S(=O)(=O)N2CCCN(S(=O)(=O)c3cccc(N)c3)CC2)c(F)c1", "activity, negative = inhibition": "-0.216% (inactive)"}, {"smiles": "Cc1ccc(C)c(OC2=NS(=O)(=O)c3ccccc32)c1", "Potency": "inactive"}, {"smiles": "O=[N+]([O-])c1cc2oc3c(c2c(C=NCc2ccccc2)c1O)CCCC3", "activity, negative = inhibition": "-0.834% (inactive)"}, {"smiles": "O=C1CCc2cc(S(=O)(=O)Nc3ccncc3)ccc2N1", "activity, negative = inhibition": "-2.9% (inactive)"}, {"smiles": "O=C1c2ccccc2C(=O)N1c1cccc(O)c1", "activity, negative = inhibition": "-6.54% (inactive)"}, {"smiles": "O=C1c2ccccc2C(=O)N1C1CCCCC1", "activity, negative = inhibition": "0.793% (inactive)"}, {"smiles": "O=C1CCc2cc(S(=O)(=O)Nc3cccc(-c4ccccc4)c3)ccc2N1", "activity, negative = inhibition": "-0.362% (inactive)"}, {"smiles": "COc1cccc(N2C(=O)c3ccccc3C2=O)n1", "activity, negative = inhibition": "-2.44% (inactive)"}, {"smiles": "Cc1cccc(OC2=NS(=O)(=O)c3ccccc32)c1", "activity, negative = inhibition": "-3.94% (inactive)"}, {"smiles": "O=C1c2ccccc2C(=O)N1c1cccc(Cl)c1", "activity, negative = inhibition": "-1.52% (inactive)"}, {"smiles": "Cc1ccc(C(=O)N2c3ccccc3CC2C)o1", "note": "(stereo not drawn)", "Potency": "18.3 µM (active)"}, {"smiles": "COc1ccccc1NS(=O)(=O)c1ccc2c(c1)CCC(=O)N2", "activity, negative = inhibition": "1.44% (inactive)"}, {"smiles": "O=C1c2ccccc2C(=O)N1c1noc2ccccc12", "activity, negative = inhibition": "3.69% (inactive)"}, {"smiles": "COc1cccc(NS(=O)(=O)c2ccc3c(c2)CCC(=O)N3)c1", "activity, negative = inhibition": "0.18% (inactive)"}, {"smiles": "CC(=O)N(C1=C(Cl)C(=O)c2ccccc2C1=O)C1CCCCC1", "activity, negative = inhibition": "-12.8% (inactive)"}, {"smiles": "CNc1cccc(S(=O)(=O)N2CCN(S(=O)(=O)c3ccc4c(c3)OCCO4)CC2)c1", "activity, negative = inhibition": "-0.612% (inactive)"}, {"smiles": "Cc1ccc(NS(=O)(=O)c2cc3c(cc2-c2ccsc2)NC(=O)CO3)cc1C", "activity, negative = inhibition": "-1.05% (inactive)"}, {"smiles": "O=C(Nc1ccc2c(c1)OCCO2)c1ccccn1", "Potency": "18.3 µM (active)"}, {"smiles": "CC(C)CN=Cc1c(O)c([N+](=O)[O-])cc2oc3c(c12)CCCC3", "activity, negative = inhibition": "-0.0817% (inactive)"}, {"smiles": "Oc1ccc(O)c2c1C1c3ccccc3C2c2ccccc21", "activity, negative = inhibition": "1.66% (inactive)"}, {"smiles": "Cc1nc(-c2ccc(S(=O)(=O)Nc3ccc(C)c(C)c3)s2)cs1", "activity, negative = inhibition": "1.99% (inactive)"}, {"smiles": "CN=c1scc(-c2ccco2)n1/N=C/c1ccc(O)c(O)c1", "activity, negative = inhibition": "-14.5% (inactive)"}, {"smiles": "CCOc1ccc(C(=O)O/N=C(\\N)c2ccccn2)cc1", "Potency": "5.8 µM (active)"}, {"smiles": "Cc1ccc(NS(=O)(=O)c2ccc3c(c2)CCC(=O)N3)cc1", "activity, negative = inhibition": "-4.6% (inactive)"}, {"smiles": "Cc1ccc(NS(=O)(=O)c2ccc(F)cc2)cc1C", "activity, negative = inhibition": "-2.52% (inactive)"}, {"smiles": "Cc1ccc(OC2=NS(=O)(=O)c3ccccc32)cc1", "activity, negative = inhibition": "-1.98% (inactive)"}, {"smiles": "Cn1c2cc(S(C)=O)sc2c2cnn(Cc3cccc(O)c3)c(=O)c21", "note": "(stereo not drawn)", "activity, negative = inhibition": "1.28% (inactive)"}, {"smiles": "O=C1c2ccccc2C(=O)N1c1cccc(=O)[nH]1", "activity, negative = inhibition": "-2.84% (inactive)"}, {"smiles": "Nc1cc(S(=O)(=O)N2CCN(S(=O)(=O)c3ccc4c(c3)OCCO4)CC2)ccn1", "activity, negative = inhibition": "-17.1% (inactive)"}, {"smiles": "COc1ccc(S(=O)(=O)Nc2ccc(C)c(C)c2)cc1", "activity, negative = inhibition": "-2.2% (inactive)"}, {"smiles": "O=C(/C=C/c1ccc2c(c1)OCO2)c1ccccn1", "Potency": "5.8 µM (active)"}]}]}
